In the supplement of paper PMC3334620:
The full ranking holds about 33,000 sequences; the median of “E-score (-0.5 to 0.5)” is about -0.01, and the highest 2% start at about 0.26. The list comes from a sample in which the highest values are over-represented; it also holds similar and randomly drawn sequences.

What follows are sequences tested against Ste12 (UniProt P13574) (assay: PBM E-score (8-mer binding enrichment) (E-score (-0.5 to 0.5)); higher = stronger / more preferred TF binding). Conditions: protein concentration: 200 nM; construct: GST-DNA-binding domain.
Experimental: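 Universal 'all 10-mer' protein binding microarrays (Agilent AMADID 015681) probed with GST-tagged S. cerevisiae TFs (full-length or DBD) made by in vitro transcription/translation (PURExpress), about 100-200 nM. Bound TF was detected with fluorescent anti-GST. Each ungapped 8-mer (which stands for itself and its reverse complement) is scored by the PBM enrichment score (E-score), a modified Wilcoxon-Mann-Whitney statistic from -0.5 to +0.5, computed with the Universal PBM Analysis Suite. Scale: above 0.35 generally sequence-specific binding.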

Chain of UniProt P13574 (P13574 whole entry, the tested form may be a part): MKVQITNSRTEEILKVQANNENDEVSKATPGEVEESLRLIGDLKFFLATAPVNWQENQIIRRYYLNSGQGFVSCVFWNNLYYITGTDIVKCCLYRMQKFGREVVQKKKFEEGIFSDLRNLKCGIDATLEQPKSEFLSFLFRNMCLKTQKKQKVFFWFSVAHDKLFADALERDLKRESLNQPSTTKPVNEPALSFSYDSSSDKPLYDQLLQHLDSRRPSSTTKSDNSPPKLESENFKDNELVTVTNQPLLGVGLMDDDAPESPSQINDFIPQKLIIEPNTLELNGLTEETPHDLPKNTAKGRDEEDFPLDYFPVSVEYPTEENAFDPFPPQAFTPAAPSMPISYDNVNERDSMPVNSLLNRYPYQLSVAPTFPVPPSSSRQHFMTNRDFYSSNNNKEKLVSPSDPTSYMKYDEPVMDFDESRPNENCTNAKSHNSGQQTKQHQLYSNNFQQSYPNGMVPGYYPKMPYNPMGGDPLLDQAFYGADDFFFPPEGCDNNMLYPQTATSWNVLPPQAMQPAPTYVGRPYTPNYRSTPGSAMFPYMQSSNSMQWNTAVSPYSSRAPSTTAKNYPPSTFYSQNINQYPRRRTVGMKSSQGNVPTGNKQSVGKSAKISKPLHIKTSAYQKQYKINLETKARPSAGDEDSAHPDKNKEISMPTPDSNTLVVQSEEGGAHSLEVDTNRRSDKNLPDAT

| Sequence | PBM E-score |
| --- | --- |
| ATCCGAAT | 0.192 |
| GCATGATA | 0.0794 |
| ATAACGAA | 0.0476 |
| AGACAAGC | -0.0877 |
| AAATTTAC | 0.197 |
| AGTTAAAT | 0.163 |
| AAAATGAT | 0.317 |
| ACTAGTCC | -0.104 |
| GCCAACTA | -0.196 |
| AACTGTAA | 0.328 |
| CTCCTCAG | -0.11 |
| AGTTAAAA | 0.286 |
| CACCGTGC | 0.131 |
| CTTATTTA | 0.171 |
| ACTGCAAT | 0.109 |
| CACCAAAA | 0.216 |
| CAGTTTTC | 0.105 |
| ATTTTTCA | 0.222 |
| AGTATGGG | -0.0937 |
| AATGATAG | 0.194 |
| GTGTTTAA | 0.155 |
| GTGTTTGA | 0.301 |

| Sequence | PBM E-score |
| --- | --- |
| GGCCACAA | 0.0783 |
| AGCCTCTG | -0.135 |
| CGTGGGGA | 0.0623 |
| CACACCAA | 0.115 |
| TTTTAAAA | 0.329 |
| AGGGGCGA | 0.165 |
| GAAGGCTC | -0.209 |
| AAAGATAC | 0.0821 |
| ATTCGACG | 0.087 |
| AACACATG | 0.128 |
| ACCGCCCT | -0.00709 |
| ACCTAATC | 0.0677 |
| AAAGAAAA | 0.351 |
| GCGGTCAA | -0.0277 |
| CATCAGAA | 0.0441 |
| ACAACTGG | -0.0989 |
| CCATGGCG | -0.0357 |
| TGTTGTAA | 0.28 |
| AGAAACCA | 0.194 |
| GGTGAACC | -0.00551 |
| CATGTTTA | 0.199 |
| CTGTCTCA | 0.158 |

| Sequence | PBM E-score |
| --- | --- |
| ATCTGAAT | 0.0272 |
| ATTAATAC | 0.263 |
| TAAAATAA | 0.269 |
| CAGGTTTC | 0.361 |
| ATCAAAAT | 0.192 |
| AAAACCGC | 0.0403 |
| CAATCGAA | -0.021 |
| GTCTAAAA | 0.135 |
| CGGGTTAC | 0.0422 |
| GCGCGCGC | 0.353 |
| AAATTTTG | 0.0681 |
| GCGTTTCC | 0.0828 |
| CGGTCGAA | 0.00203 |
| TCATTACA | 0.18 |
| ATATTAAA | 0.29 |
| CTAGATTA | -0.0366 |
| GAGTTTGC | 0.0562 |
| CCGTTGCA | 0.0898 |
| ATGTTTAG | 0.214 |
| ACTAAAAC | 0.272 |
| ACTACATG | 0.0147 |
| GGATTTAA | 0.243 |

| Sequence | PBM E-score |
| --- | --- |
| CCGGCCCG | 0.00367 |
| CTCATAAA | -0.00236 |
| CGGGACTA | -0.0932 |
| ATTTATAC | 0.195 |
| GGTCACAA | -0.022 |
| CGTAAAGA | -0.0705 |
| CAACACTA | 0.0388 |
| GATTTCCC | -0.0998 |
| ACATCGAA | 0.0463 |
| CGACAGAC | -0.00066 |
| AAACACCT | 0.104 |
| TTACAAAA | 0.301 |
| AGTAATAG | 0.0705 |
| ACTATTAC | 0.0443 |
| GCTGAGCC | -0.0937 |
| ACGCTTGC | -0.116 |
| ACATACAT | 0.263 |
| ACATCTGA | -0.24 |
| AGGTAGCC | -0.26 |
| CAGTTACA | 0.0929 |
| CTGAAACC | 0.47 |
| TGGCCAAA | 0.0505 |

| Sequence | PBM E-score |
| --- | --- |
| GTTTTAAA | 0.378 |
| AAACCCGA | 0.336 |
| AGCGAGAT | 0.119 |
| CGGTAGAA | -0.142 |
| ACGGCAAA | 0.277 |
| TATCAACA | 0.149 |
| CCCGCACA | 0.023 |
| CGGCATAA | -0.0029 |
| ATAACTCA | 0.044 |
| CCCACCCG | 0.358 |
| AAAAAACA | 0.331 |
| GTGTTACA | 0.19 |
| CACTATTC | 0.0168 |
| CAAGTTCG | -0.0514 |
| GAACGGTA | -0.17 |
| GGAACGCC | -0.017 |
| CGATGAAG | 0.0893 |
| GACCAGGA | -0.183 |
| CTTTGTTC | 0.227 |
| GATGGAAA | 0.0433 |
| AGTGGAAA | -0.0995 |
| GTGTTGCA | 0.159 |
